# In PubChem BioAssay (NCATS):
# Values joined by “and” are separate entries in the source; they are usually repeats but may differ in a detail not shown here. Equal values may be shown once. Results filed as inconclusive are left out. Entries that show only a call come without a potency. Active and inactive are the calls of the source. Unless noted, calls follow the shape of the dose curve; as a rule, active = well fitted curve in the direction sought with a large enough effect; inconclusive = small, poorly fitted or top-dose-only effect, or another doubt; inactive = no such curve, though single readings can be large; an effect the other way counts as inactive or inconclusive.
# Tests used:
# [1] = Cell Viability - Hek293 (AID 427;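 active = compounds whose dose-response curve shows a full or clear partial loss of cell viability, called from curve shape rather than a numeric limit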;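 also: potency is read from the fitted curve at half-maximal effect; cells exposed to compound for 40 hours at 37 °C before reading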); settings: qHTS
# Summary of the method: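 qHTS, human embryonic kidney (adenovirus-transformed) cells; 40 hr cpd, 37 °C; CellTiter-Glo ATP luminescence. Norm: DMSO = 0, 100 uM tamoxifen = 100% inhibition. Hill-fit AC50.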
# [2] = Cell Viability - SK-N-SH (AID 435; calls by dose curve;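 also: potency is read from the fitted curve at half-maximal effect; compound exposure lasted 40 h at 37 °C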); settings: SK-N-SH neuroblastoma cell viability qHTS
# Summary of the method: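 Human neuroblastoma line, 40 h exposure at 37 °C, ATP quantified via luciferase luminescence; DMSO and 100 uM tamoxifen define 0 and 100% inhibition for AC50 fitting.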
# [3] = Cell Viability - Renal Proximal Tubule (AID 545); settings: renal proximal tubule cells viability, primary cells of rat origin; activity change, negative = cytotoxicity: at 91.7 µM (top of the series); also: nearly all actives have a fitted effect of over 40% in size
# Summary of the method: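 In this qHTS format, normal rat kidney-derived proximal tubule cells in complete culture medium receive compound titrations, then sit 40 hours at 37 °C before luciferase-based ATP quantitation; potency is reported as AC50 from concentration-response curves.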
# [4] = MultiTox-Fluor Cytotoxicity Assay - LYMP1-001 - Live Cells (AID 947); settings: LYMP1-001 lymphoblastoid cells, live-cell protease fluorescence viability; series mostly up to 92.2 µM
# [5] = MultiTox-Fluor Cytotoxicity Assay - LYMP1-002 - Dead Cells (AID 960); settings: LYMP1-002 lymphoblastoid cells, dead-cell protease fluorescence; series mostly up to 46.1 µM;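 also: cells exposed to compound for 16 h at 37 °C; nearly all actives have a fitted effect of over 60% in size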
# Summary of the method: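 Readout: fluorescence at 485/520 from cell-impermeant bis-AAF-R110 cleaved by proteases leaking from damaged cells. LYMP1-002 lymphoblastoid line, 16 hr compound treatment at 37 C, concentration-response in qHTS format; Hill-equation AC50 values.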
# [6] = Cell Viability - LYMP2-005 (AID 967); settings: LYMP2-005 lymphoblastoid cell viability; series mostly up to 92.2 µM
# Summary of the method: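 Luciferase-based ATP quantitation served as the viability measure in human lymphoblastoid LYMP2-005 cells exposed to test compounds for 24 h at 37 C in complete culture medium. Potency (AC50) was obtained by fitting concentration-response curves with the Hill equation.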
# [7] = Cell Viability - LYMP2-009 (AID 968); settings: LYMP2-009 lymphoblastoid cell viability; series mostly up to 92.2 µM; also: nearly all actives have a fitted effect of over 55% in size
# [8] = Cell Viability - LYMP2-015 (AID 971); settings: LYMP2-015 lymphoblastoid cell viability; series mostly up to 92.2 µM; also: nearly all actives have a fitted effect of over 55% in size
# Summary of the method: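 qHTS cytotoxicity: 2500 cells/well, 5 hr 37 C, compound 24 hr 37 C, CellTiter-Glo 30 min RT, luminescence. Loss of ATP = toxicity; AC50 via standard Hill fit.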
# [9] = Cell Viability - LYMP2-019 (AID 973); settings: LYMP2-019 lymphoblastoid cell line viability; series mostly up to 92.2 µM; also: nearly all actives have a fitted effect of over 55% in size
# Summary of the method: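 qHTS, 1536-well; 2500 cells/well; 5 hr pre-incubation, 24 hr compound exposure, 37 C; CellTiter-Glo added, 30 min RT; luminescence read; AC50 via standard Hill equation.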
# [10] = Cell Viability - LYMP2-006 (AID 978); settings: LYMP2-006 lymphoblastoid cell viability, qHTS; series mostly up to 92.2 µM; also: nearly all actives have a fitted effect of over 60% in size
# Summary of the method: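 In this cytotoxicity screen, the human lymphoblastoid line grew in complete medium with test compounds for 24 hr at 37 C. Cellular ATP served as the viability signal.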
# [11] = Cell Viability - LYMP2-010 (AID 981); settings: LYMP2-010 lymphoblastoid cell viability, qHTS; series mostly up to 92.2 µM; also: nearly all actives have a fitted effect of over 55% in size
# Summary of the method: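 qHTS cytotoxicity, 1536-well: 2500 cells/well, 5 hr settle, 24 hr compound at 37 C, CellTiter-Glo 30 min RT, luminescence read. Decrease in ATP = toxicity; AC50 via standard Hill equation. Positive control tetraoctylammonium bromide.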
# [12] = target: Glucocorticoid receptor (Homo sapiens) (UniProt P04150); test: qHTS assay for small molecule agonists of glucocorticoid receptor signaling (AID 588532; active = well fitted curve in the direction sought with a large enough effect in the signal ratio, with a control signal flat; the % refers to the signal ratio); settings: HeLa MMTV-bla, beta-lactamase ratio, agonist, 18 h; stronger effect = higher value; percent of dexamethasone control, DMSO zero
# Summary of the method: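 Quantitative HTS using CellSensor MMTV-bla HeLa cells in charcoal/dextran-treated serum; compounds tested up to 92 uM. After 18 h at 37 C, CCF4 dye reported reporter induction.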
# [13] = target: Thyroid hormone receptor beta (Homo sapiens) (UniProt P10828); test: qHTS assay for small molecule agonists of thyroid hormone receptor beta signaling (AID 588545; calls by dose curve); settings: TR-UAS-bla GripTite HEK 293, beta-lactamase ratio, agonist mode, 18 h; series mostly up to 76.7 µM
# Summary of the method: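 Compounds were tested as agonists in TR-UAS-bla-GripTite HEK 293 cells. After 18 hrs at 37 C, CCF4 substrate was added and fluorescence read after 2 hrs at room temperature.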
# [14] = target: Thyroid hormone receptor beta (Homo sapiens) (UniProt P10828); test: qHTS assay for small molecule antagonists of thyroid hormone receptor beta signaling (AID 588547; active = well fitted inhibition curve with a large enough effect in the signal ratio, with a control signal flat, not every such curve was filed as active; the % refers to the signal ratio;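 also: cells stimulated with 0.4 nM T3 agonist during compound exposure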); settings: TR-UAS-bla HEK293, beta-lactamase ratio, antagonist mode, 18 h
# Summary of the method: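 Inhibition of T3-driven (0.4nM final) beta-lactamase reporter activity was measured over 0.59 nM to 92 uM compound after 18 h at 37 C. The cells were GripTite HEK293 TR-UAS-bla in charcoal/dextran-stripped serum, with CCF4 ratio read-out and IC50 from Hill fits.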
# [15] = qHTS assay for small molecule disruptors of the mitochondrial membrane potential - 1 hr assay (AID 651754; calls by dose curve; also: nearly all actives have a fitted effect of over 35% in size); settings: series mostly up to 92.2 µM
# Summary of the method: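 Read-out: dye fluorescence at 490 nm ex/535 nm em (monomers) and 540 nm ex/590 nm em (aggregates) in HepG2 cells. Compound exposure 1 hr at 37C, followed by 30 min dye loading.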
# [16] = qHTS assay for small molecule disruptors of the mitochondrial membrane potential - 5 hr assay (AID 651755; calls by dose curve; also: nearly all actives have a fitted effect of over 40% in size); settings: JC-1-type ratio dye; series mostly up to 92.2 µM
# Summary of the method: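 Membrane-potential dye readout: red aggregate (540 ex/590 em) versus green monomer (490 ex/535 em) fluorescence after 30 min dye loading, following 5 hr compound exposure at 37C of overnight-plated HepG2 cells.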
# [17] = target: Nuclear receptor subfamily 1 group I member 2 (Rattus norvegicus) (UniProt Q9R1A7); test: qHTS assay for small molecule activators of the rat pregnane X receptor (rPXR) signaling pathway (AID 651751; call rule not given here); settings: rPXR reporter cells, luciferase (One-Glo), 24 h
# [18] = qHTS assay for small molecule agonists of retinoid X receptor alpha signaling (AID 588544); settings: HEK293T RXRa-UAS-bla, beta-lactamase reporter, 18 h; 530 nm emission
# [19] = target: Voltage-gated inwardly rectifying potassium channel KCNH2 (Homo sapiens) (UniProt Q12809); test: qHTS Assay for Small Molecule Inhibitors of the Human hERG Channel Activity (AID 588834); settings: U2OS BacMam hERG, FluxOR thallium flux fluorescence; series mostly up to 92.2 µM;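 also: top concentration of the series differs between compounds; lower thallium flux fluorescence means stronger hERG block; nearly all actives have a fitted effect of over 50% in size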
# Summary of the method: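 Homogeneous FluxOR thallium flux assay using hERG-expressing U2OS cells (BacMam). Compound treatment about 10 minutes preceded stimulation; reduced fluorescence taken as channel block.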
# [20] = qHTS assay for small molecule antagonists of the retinoid-related orphan receptor gamma (ROR-gamma) signaling pathway - cell viability counter screen (AID 720652; active = well fitted curve in the direction sought with a large enough effect in the repeat runs; an effect the other way counts as inactive or inconclusive;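 also: CHO reporter cells with doxycycline-induced ROR-gamma expression; compound exposure lasted 16 hr before ATP read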); settings: RORgamma reporter cell line viability counter screen; series mostly up to 92.2 µM
# Summary of the method: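 CHO RORE-LUC/TET-ROR line, 1,000 cells/well, 37 C 5% CO2 5 hr; cpd or DMSO + doxycycline induction, 16 hr. CellTiter-Glo, 30 min RT, luminescence = ATP content.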
# Glucocorticoid receptor (Homo sapiens), sequence (P04150 whole entry, looked up): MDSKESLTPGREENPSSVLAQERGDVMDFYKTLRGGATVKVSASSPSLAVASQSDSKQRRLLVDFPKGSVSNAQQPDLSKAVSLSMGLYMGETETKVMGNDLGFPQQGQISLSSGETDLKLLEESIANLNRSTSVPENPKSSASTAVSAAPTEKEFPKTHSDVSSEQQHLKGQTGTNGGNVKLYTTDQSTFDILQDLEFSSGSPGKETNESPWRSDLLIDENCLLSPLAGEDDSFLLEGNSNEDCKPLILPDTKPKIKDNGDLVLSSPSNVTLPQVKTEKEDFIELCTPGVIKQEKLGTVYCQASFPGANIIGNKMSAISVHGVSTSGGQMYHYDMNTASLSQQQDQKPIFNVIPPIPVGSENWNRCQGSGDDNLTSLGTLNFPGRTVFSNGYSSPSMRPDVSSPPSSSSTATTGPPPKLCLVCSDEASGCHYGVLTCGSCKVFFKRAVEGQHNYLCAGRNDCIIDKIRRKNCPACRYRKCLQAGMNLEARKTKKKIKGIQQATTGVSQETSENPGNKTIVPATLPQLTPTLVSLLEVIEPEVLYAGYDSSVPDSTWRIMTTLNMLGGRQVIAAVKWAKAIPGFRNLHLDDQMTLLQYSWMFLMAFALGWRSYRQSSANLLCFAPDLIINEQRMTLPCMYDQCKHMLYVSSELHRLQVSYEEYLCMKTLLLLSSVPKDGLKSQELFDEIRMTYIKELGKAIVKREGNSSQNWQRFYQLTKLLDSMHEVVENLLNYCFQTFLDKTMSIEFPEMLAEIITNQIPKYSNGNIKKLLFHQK
# Voltage-gated inwardly rectifying potassium channel KCNH2 (Homo sapiens), sequence (Q12809 whole entry, looked up): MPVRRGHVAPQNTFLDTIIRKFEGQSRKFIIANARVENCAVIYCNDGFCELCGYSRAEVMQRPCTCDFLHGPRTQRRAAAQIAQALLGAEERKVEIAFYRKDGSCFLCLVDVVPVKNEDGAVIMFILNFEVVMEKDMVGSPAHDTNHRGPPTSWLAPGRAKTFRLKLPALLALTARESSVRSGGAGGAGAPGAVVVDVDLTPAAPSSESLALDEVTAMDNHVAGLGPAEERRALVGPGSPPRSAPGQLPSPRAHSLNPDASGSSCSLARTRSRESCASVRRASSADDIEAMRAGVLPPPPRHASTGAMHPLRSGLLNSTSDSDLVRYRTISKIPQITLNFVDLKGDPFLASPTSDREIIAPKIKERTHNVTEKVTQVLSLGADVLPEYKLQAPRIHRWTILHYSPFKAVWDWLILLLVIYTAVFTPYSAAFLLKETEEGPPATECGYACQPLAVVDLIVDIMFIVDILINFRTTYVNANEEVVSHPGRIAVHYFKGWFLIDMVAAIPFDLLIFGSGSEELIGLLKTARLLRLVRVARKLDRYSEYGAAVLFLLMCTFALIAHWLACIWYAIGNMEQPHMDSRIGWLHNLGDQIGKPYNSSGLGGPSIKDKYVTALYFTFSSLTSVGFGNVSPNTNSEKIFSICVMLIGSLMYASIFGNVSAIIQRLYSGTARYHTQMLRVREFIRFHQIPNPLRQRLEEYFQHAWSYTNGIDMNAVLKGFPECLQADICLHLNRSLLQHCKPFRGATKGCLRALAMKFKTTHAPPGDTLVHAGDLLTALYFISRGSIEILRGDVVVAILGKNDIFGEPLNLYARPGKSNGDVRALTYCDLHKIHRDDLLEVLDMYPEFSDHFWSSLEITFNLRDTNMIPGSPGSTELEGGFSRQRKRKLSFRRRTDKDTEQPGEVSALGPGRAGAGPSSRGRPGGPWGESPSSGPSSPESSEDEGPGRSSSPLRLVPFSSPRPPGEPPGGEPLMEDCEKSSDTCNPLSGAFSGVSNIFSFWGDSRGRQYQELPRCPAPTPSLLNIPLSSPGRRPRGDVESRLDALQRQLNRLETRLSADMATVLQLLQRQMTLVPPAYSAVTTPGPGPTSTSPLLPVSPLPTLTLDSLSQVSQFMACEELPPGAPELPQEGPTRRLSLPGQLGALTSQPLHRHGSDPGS
# Thyroid hormone receptor beta (Homo sapiens), sequence (P10828 whole entry, looked up): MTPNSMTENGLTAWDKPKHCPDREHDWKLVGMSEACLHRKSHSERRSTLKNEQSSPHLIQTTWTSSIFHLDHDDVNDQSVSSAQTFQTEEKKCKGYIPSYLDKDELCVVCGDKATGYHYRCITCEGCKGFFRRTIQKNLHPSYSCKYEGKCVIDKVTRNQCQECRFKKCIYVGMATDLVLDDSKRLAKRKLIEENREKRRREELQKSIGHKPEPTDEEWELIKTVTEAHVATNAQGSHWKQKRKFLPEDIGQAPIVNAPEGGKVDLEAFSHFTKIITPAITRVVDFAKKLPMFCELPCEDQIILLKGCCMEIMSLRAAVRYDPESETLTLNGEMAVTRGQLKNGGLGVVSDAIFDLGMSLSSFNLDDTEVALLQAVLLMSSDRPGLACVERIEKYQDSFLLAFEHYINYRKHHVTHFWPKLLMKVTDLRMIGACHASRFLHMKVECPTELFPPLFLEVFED
# Nuclear receptor subfamily 1 group I member 2 (Rattus norvegicus), sequence (Q9R1A7 whole entry, looked up): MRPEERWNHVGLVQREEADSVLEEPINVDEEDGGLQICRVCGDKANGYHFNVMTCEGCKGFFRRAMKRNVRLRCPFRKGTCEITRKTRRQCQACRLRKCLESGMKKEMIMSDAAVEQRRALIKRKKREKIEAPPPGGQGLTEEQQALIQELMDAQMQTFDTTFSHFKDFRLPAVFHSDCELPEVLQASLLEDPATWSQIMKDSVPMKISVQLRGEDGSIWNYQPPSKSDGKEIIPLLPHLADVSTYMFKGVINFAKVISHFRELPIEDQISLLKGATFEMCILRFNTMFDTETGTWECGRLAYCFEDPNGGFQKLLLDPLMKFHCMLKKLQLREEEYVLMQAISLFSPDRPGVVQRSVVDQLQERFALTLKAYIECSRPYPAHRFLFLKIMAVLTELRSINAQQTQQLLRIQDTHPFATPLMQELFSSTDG
SMILES,Potency [1],Potency [2],Potency [3],Potency [4],Potency [5],Potency [6],Potency [7],Potency [8],Potency [9],Potency [10],Potency [11],activation [12],Potency [13],activity change % (negative = inhibition) [14],Potency [15],Potency [16],max response [17],max response [18],Potency [19],Potency [20]
CCc1ccc(C(c2ccc(CC)cc2)C(Cl)Cl)cc1,> 92 µM (inactive),> 92 µM (inactive),inactive,inactive,inactive,inactive,inactive,inactive,inactive,inactive,inactive,1.14% (inactive),inactive,13.5% (inactive),inactive,inactive,1.82% (inactive),,,
O=CC(=O)c1ccccc1,> 92 µM (inactive),> 92 µM (inactive),inactive,inactive,inactive,inactive,,,inactive,,inactive,-5.46% (inactive),,,inactive,inactive,11.8% (inactive),-0.232%,inactive,inactive
CCCCNCC,> 92 µM (inactive),> 92 µM (inactive),inactive,inactive,inactive,inactive,inactive,inactive,inactive,inactive,inactive,-12.1% (inactive),,,inactive,inactive,1.14% (inactive),-3.36%,,inactive
O=[N+]([O-])c1cccc(I)c1,> 92 µM (inactive),> 92 µM (inactive),inactive,inactive,inactive,inactive,inactive,inactive,inactive,inactive,inactive,-12.6% (inactive),inactive,-8.55% (inactive),inactive,inactive,-1.98% (inactive),-0.727%,inactive,inactive
CCCC(=O)OC(=O)CCC,> 92 µM (inactive),> 92 µM (inactive),inactive,inactive,inactive,,inactive,inactive,inactive,inactive,,,inactive,18.6% (inactive) and 0.261% (inactive),inactive,inactive,-1.94% (inactive) and 0.492% (inactive),16.4% and -19.3%,inactive,inactive
C[Si](C)(C)Cl,> 92 µM (inactive),> 92 µM (inactive),inactive,,inactive,inactive,inactive,inactive,inactive,inactive,inactive,10.5% (inactive),inactive,-7.14% (inactive),inactive,inactive,1.16% (inactive),8.09%,inactive,inactive
